Data on seven compounds can be found in PubChem BioAssay (Tox21).

Experiment [1] can be described thus: qHTS assay to identify aromatase inhibitors - cell viability counter screen (AID 743084).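 Further: cells stimulated with testosterone during compound exposure; nearly all actives have a fitted effect of over 55% in size.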
The target of experiment [2] is Aryl hydrocarbon receptor (Homo sapiens) (UniProt P35869). The experiment can be described thus: qHTS assay to identify small molecule that activate the aryl hydrocarbon receptor (AhR) signaling pathway (AID 743085).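 Further: HG2L7.5c1 human HepG2 liver cells with stably integrated DRE-driven firefly reporter; series mostly up to about 70 µM; nearly all actives have a fitted effect of over 15% in size.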 The gist of the method:
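A multiplexed format paired cell viability (CellTiter-Fluor fluorescence) with AhR-dependent luciferase output (ONE-Glo luminescence) in the same wells of HepG2 DRE-luc cells after 24 h compound exposure at 37C.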

The nature of experiment [3]: qHTS assay to identify small molecule that activate the aryl hydrocarbon receptor (AhR) signaling pathway - cell viability counter screen (AID 743086).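 Further: HepG2 liver cells carrying the AhR DRE luciferase reporter; series mostly up to about 70 µM; nearly all actives have a fitted effect of over 45% in size.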 The gist of the method: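 HepG2-AhR-luc (HG2L7.5c1) cells, 4000/well, were preincubated 5 h at 37C, exposed to compound in qHTS format for 24 hr at 37C, then given CellTiter-Fluor for 30 min; viability was read as fluorescence in the reporter wells.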

For experiment [4], the target named is Peroxisome proliferator-activated receptor gamma (Homo sapiens) (UniProt P37231). The experiment can be described thus: qHTS assay to identify small molecule agonists of the peroxisome proliferator-activated receptor gamma (PPARg) signaling pathway (AID 743094; active means well fitted activation curve with a large enough effect in the signal ratio in the repeat runs, not every such curve was filed as active; the % refers to the signal ratio). The gist of the method: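 Beta-lactamase FRET fluorescence was the read-out after a 1 h room-temperature substrate step, following 17 h compound treatment at 37C of HEK293H cells expressing a UAS-driven bla reporter responsive to PPARg.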
Sequence of Peroxisome proliferator-activated receptor gamma (Homo sapiens) (P37231 whole entry, looked up): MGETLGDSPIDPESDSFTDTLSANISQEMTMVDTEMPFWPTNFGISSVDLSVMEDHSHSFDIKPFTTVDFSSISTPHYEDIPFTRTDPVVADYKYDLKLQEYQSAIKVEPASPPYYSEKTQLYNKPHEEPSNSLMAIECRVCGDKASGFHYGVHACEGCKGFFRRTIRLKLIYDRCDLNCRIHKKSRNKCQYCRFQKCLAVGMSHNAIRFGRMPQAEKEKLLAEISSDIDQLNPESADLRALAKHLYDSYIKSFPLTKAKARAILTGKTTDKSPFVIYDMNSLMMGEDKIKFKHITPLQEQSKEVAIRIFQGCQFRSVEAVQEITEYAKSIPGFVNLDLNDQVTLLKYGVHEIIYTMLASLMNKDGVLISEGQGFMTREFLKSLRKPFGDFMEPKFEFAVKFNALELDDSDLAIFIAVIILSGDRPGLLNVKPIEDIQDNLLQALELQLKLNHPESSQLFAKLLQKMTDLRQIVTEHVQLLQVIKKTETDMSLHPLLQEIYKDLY

For experiment [5] the target is unchanged. The experiment can be described thus: qHTS assay to identify small molecule antagonists of the peroxisome proliferator-activated receptor gamma (PPARg) signaling pathway (AID 743191; calls by dose curve; further: nearly all actives have a fitted effect of over 30% in size; further: potency means the concentration at half of the fitted maximal effect). In outline:
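GeneBLAzer PPARg UAS-bla HEK293H cells carrying a UAS-driven beta-lactamase reporter were plated at 3000 cells/well, preincubated 5 h at 37C, then given compound for 17 h at 37C; LiveBLAzer B/G FRET substrate was read after 1 h at room temperature.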

Experiment [6] is described as follows: qHTS assay to identify small molecule antagonists of the peroxisome proliferator-activated receptor gamma (PPARg) signaling pathway - cell viability counter screen (AID 743194). Further: nearly all actives have a fitted effect of over 55% in size. The note with it: Potency: co-treated with 50 nM rosiglitazone unless noted. In outline: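 PPARg-UAS-bla HEK293H cells were plated, rested 5 h at 37 C, then treated with compounds plus rosiglitazone (50 nM final) for 17 h at 37 C; viability was then read by CellTiter-Glo luminescence after 30 min at room temperature.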

Experiment [7] is described as follows: qHTS assay for small molecule agonists of the antioxidant response element (ARE) signaling pathway - cell viability counter screen (AID 743203; calls by dose curve; further: nearly all actives have a fitted effect of over 55% in size). The gist of the method:
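HepG2 cells carrying ARE-driven beta-lactamase; 2,000 cells/well; 5 hrs plating; compound pinned from DMSO; 16 hrs 37C/5% CO2; CellTiter-Glo added; 30 min RT; luminescence.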

Experiment [8] in a line: qHTS assay for small molecule activators of the heat shock response signaling pathway - cell viability counter screen (AID 743209). Further: nearly all actives have a fitted effect of over 50% in size. In outline: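 Luminescence from CellTiter-Glo, added after the beta-lactamase FRET read, gave the viability signal. Cells were HSE-bla HeLa treated with DMSO-dissolved compounds for 5 h at 37 C following overnight plating.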
Experiment [9] is described as follows: qHTS assay for small molecule activators of the heat shock response signaling pathway (AID 743210; active means well fitted activation curve with a large enough effect in the signal ratio in the repeat runs, with a control signal flat, not every such curve was filed as active; the % refers to the signal ratio;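 further: HeLa cells with beta-lactamase reporter driven by heat shock elements; series mostly up to about 63 µM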). In outline: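 Reporter gene assay: HeLa cells stably bearing an HSE-bla construct, compound treatment 5 h at 37 C, LiveBLAzer substrate 2.5 h at RT, fluorescence intensity.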
The nature of experiment [10]: qHTS assay to identify small molecule agonists of the peroxisome proliferator-activated receptor delta (PPARd) signaling pathway - cell viability counter screen (AID 743211). Further: nearly all actives have a fitted effect of over 55% in size. In outline:
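Tox21 library compounds, delivered in DMSO, were incubated 17 h with PPARd-bla HEK293H cells; cytotoxicity was taken from CellTiter-Glo luminescence read 30 min after reagent addition.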

For experiment [11], the target named is Peroxisome proliferator-activated receptor delta (Homo sapiens) (UniProt Q03181). The experiment can be described thus: qHTS assay to identify small molecule agonists of the peroxisome proliferator-activated receptor delta (PPARd) signaling pathway (AID 743212; calls by dose curve). The gist of the method: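 A PPARd-bla HEK293H line with beta-lactamase under an Upstream Activator Sequence is treated with compounds at 37 C. Substrate loading for 2 h at room temperature precedes the fluorescence measurement.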
Sequence of Peroxisome proliferator-activated receptor delta (Homo sapiens) (Q03181 whole entry, looked up): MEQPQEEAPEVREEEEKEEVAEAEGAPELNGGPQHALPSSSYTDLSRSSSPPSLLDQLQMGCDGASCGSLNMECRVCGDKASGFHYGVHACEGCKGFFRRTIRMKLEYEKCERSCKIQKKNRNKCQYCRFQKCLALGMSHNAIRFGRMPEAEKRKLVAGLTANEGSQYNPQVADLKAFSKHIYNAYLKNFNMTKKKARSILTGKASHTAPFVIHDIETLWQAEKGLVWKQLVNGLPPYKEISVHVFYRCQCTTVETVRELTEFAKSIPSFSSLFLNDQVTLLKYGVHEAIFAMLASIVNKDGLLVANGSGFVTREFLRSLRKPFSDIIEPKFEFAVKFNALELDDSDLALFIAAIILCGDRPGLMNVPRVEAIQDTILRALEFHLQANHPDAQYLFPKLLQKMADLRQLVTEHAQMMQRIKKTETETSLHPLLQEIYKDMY

A short description of experiment [12]: qHTS assay to identify small molecule antagonists of the peroxisome proliferator-activated receptor delta (PPARd) signaling pathway - cell viability counter screen (AID 743213). Further: nearly all actives have a fitted effect of over 50% in size. In outline:
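Cytotoxicity counter screen: CellTiter-Glo luminescence read 30 min after addition, in the same wells as the reporter assay. There, PPARd UAS-bla HEK293H cells (3000/well) were treated 17 h at 37 C with compound and 300 nM L165041.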

The target in experiment [13] is Peroxisome proliferator-activated receptor delta (Homo sapiens) (UniProt Q03181). The experiment is described as follows: qHTS assay to identify small molecule antagonists of the peroxisome proliferator-activated receptor delta (PPARd) signaling pathway (AID 743215; active means well fitted inhibition curve with a large enough effect in the signal ratio in the repeat runs, not every such curve was filed as active; the % refers to the signal ratio;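 further: cells stimulated with agonist L165041 at 300 nM final during compound exposure; series mostly up to about 62 µM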). In outline: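 Read-out is beta-lactamase FRET fluorescence, measured 2 h after substrate addition at room temperature. Beforehand, UAS-bla HEK293H cells carrying the PPARd reporter were exposed to compounds with L165041 at 300 nM final for 17 h at 37 C.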

The nature of experiment [14]: qHTS assay to identify small molecule agonists of the farnesoid-X-receptor (FXR) signaling pathway - cell viability counter screen (AID 743218). Further: nearly all actives have a fitted effect of over 45% in size. The gist of the method:
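HEK 293T FXR-bla cells; 5 h pre-incubation, 16 h compound exposure at 37 C; LiveBLAzer substrate 2 h RT, then CellTiter-Glo 30 min RT, luminescence.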

A short description of experiment [15]: qHTS assay to identify small molecule antagonists of the farnesoid-X-receptor (FXR) signaling pathway - cell viability counter screen (AID 743221; active means well fitted cell-killing curve with a large enough effect in the repeat runs, not every such curve was filed as active; further: nearly all actives have a fitted effect of over 50% in size). In outline: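 Cytotoxicity is taken from ATP luminescence (CellTiter-Glo, 30 min, room temperature) in FXR-bla HEK 293T cells previously incubated 16 h at 37 C with compound and chenodeoxycholic acid at 50 uM final.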

For experiment [16], the target named is Vitamin D3 receptor (Homo sapiens) (UniProt P11473). The experiment can be described thus: qHTS assay to identify small molecule agonists of the vitamin D receptor (VDR) signaling pathway (AID 743222; calls by dose curve). In outline:
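VDR-bla cells, 2,000/well; 4 h preincubation 37C; cpd (DMSO) 16 h; LiveBLAzer B/G substrate 2 h RT; fluorescence intensity read.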

Experiment [17] shares this target. The experiment can be described thus: qHTS assay to identify small molecule antagonists of the vitamin D receptor (VDR) signaling pathway (AID 743223; active means well fitted inhibition curve with a large enough effect in the signal ratio in the repeat runs, not every such curve was filed as active; the % refers to the signal ratio). The gist of the method: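 Quantitative HTS in VDR-bla reporter cells stimulated with 1alpha,25-dihydroxyvitamin D3, 3 nM final. Compound exposure 16 h, 37C, 5% CO2. Read-out: beta-lactamase FRET substrate fluorescence, 2 h RT.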

Experiment [18] in a line: qHTS assay for small molecule agonists of the antioxidant response element (ARE) signaling pathway (AID 743202; active means well fitted activation curve with a large enough effect in the signal ratio in the repeat runs, not every such curve was filed as active; the % refers to the signal ratio). In outline:
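Compounds delivered in DMSO to ARE-bla HepG2 cells (2,000 cells/well, pre-incubated 5 h) and left 16 h at 37 C. LiveBLAzer B/G FRET substrate then added for 2 h at RT before fluorescence reading.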

Experiment [19] has as its target Bile acid receptor (Homo sapiens) (UniProt Q96RI1). The experiment is described as follows: qHTS assay to identify small molecule antagonists of the farnesoid-X-receptor (FXR) signaling pathway (AID 743217; active means well fitted inhibition curve with a large enough effect in the signal ratio in the repeat runs, not every such curve was filed as active; the % refers to the signal ratio). In outline:
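HEK 293T FXR-UAS-bla, 5000 cells/well; compound + CDCA 50 uM final; 16 h, 37 °C; B/G FRET substrate 2 h RT; fluorescence.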

The target is the same in experiment [20]. The experiment can be described thus: qHTS assay to identify small molecule agonists of the farnesoid-X-receptor (FXR) signaling pathway (AID 743220; active means well fitted activation curve with a large enough effect in the signal ratio in the repeat runs, not every such curve was filed as active; the % refers to the signal ratio). The gist of the method:
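Beta-lactamase reporter under UAS control in GeneBLAzer FXR HEK 293T cells (5000/well) measured with LiveBLAzer FRET substrate after 2 h at room temperature. Compound exposure lasted 16 h at 37C.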

Results filed as inconclusive are left out. The source made the active and inactive calls. Unless noted, the call rests on the fitted dose curve; in most records, active means well fitted curve in the direction sought with a large enough effect in the repeat runs; inconclusive means weak or mixed curves; inactive means no such curve, though single readings can be large; an effect the other way counts as inactive or inconclusive.

Sequence of Vitamin D3 receptor (Homo sapiens) (P11473 whole entry, looked up): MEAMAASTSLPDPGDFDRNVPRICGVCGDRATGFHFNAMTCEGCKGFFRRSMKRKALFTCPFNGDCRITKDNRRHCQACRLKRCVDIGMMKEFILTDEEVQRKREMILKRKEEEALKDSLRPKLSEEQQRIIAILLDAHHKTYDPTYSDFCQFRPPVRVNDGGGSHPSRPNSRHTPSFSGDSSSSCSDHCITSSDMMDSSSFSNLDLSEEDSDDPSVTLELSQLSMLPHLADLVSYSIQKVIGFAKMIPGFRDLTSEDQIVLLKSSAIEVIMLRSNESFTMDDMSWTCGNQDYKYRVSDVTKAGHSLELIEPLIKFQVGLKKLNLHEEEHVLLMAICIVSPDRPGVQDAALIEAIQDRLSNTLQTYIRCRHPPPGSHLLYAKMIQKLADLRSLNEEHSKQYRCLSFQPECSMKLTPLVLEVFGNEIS
Sequence of Aryl hydrocarbon receptor (Homo sapiens) (P35869 whole entry, looked up): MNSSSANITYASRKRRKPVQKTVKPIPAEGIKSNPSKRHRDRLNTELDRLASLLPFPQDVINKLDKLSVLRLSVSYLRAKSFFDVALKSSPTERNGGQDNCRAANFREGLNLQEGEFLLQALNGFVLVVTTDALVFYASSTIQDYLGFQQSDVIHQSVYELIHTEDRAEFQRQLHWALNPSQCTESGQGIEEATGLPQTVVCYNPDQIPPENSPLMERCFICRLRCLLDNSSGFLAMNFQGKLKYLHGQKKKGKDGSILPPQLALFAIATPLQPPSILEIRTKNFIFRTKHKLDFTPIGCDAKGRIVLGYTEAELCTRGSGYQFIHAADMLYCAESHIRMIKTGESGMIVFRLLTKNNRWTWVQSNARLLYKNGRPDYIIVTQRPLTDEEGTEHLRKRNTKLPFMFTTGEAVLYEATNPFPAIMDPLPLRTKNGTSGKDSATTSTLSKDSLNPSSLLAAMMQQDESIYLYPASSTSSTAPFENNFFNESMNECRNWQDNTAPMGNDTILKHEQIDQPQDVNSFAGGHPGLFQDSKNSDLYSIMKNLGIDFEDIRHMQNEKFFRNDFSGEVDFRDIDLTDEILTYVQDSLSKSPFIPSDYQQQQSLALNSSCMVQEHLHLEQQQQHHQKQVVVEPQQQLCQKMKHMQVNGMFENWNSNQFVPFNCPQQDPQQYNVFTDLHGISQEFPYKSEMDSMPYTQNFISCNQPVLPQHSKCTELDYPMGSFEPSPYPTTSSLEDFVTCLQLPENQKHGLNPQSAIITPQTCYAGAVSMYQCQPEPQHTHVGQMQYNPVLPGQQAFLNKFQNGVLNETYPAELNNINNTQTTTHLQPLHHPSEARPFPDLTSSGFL
Sequence of Bile acid receptor (Homo sapiens) (Q96RI1 whole entry, looked up): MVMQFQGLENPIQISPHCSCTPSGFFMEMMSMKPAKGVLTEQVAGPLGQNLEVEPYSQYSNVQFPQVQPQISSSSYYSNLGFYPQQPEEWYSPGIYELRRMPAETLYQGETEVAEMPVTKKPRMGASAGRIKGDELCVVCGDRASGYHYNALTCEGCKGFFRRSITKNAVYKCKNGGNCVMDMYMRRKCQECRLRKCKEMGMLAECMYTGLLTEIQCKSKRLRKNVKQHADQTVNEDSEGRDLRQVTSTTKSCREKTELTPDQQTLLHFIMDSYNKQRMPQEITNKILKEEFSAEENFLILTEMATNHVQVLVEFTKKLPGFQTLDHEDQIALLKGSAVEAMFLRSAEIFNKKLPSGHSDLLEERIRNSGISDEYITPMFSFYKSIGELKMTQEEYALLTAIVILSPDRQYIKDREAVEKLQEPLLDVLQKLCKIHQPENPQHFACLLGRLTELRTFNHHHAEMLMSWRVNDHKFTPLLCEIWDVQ

On to `CCC1(CC)C(=O)N=C(O)NC1=O`, for which the Potency result in experiment [1], in experiment [2], in experiment [3], in [4], in experiment [5] and in experiment [6] was “inactive” each time. For the same compound, the Potency entry in [7], in [8], in [9], in experiment [10], in experiment [11] and in experiment [12] was “inactive” throughout. Besides, the Potency result in experiment [13], in experiment [14], in experiment [15], in experiment [16] and in experiment [17] was “inactive” in each case.

With `Oc1cccc(Cl)c1Cl`, the Potency entry in [1], in [2], in experiment [3], in experiment [4], in [6] and in experiment [18] was “inactive” throughout. For the same compound, the Potency result in experiment [7], in experiment [8], in experiment [9], in [10], in [12] and in experiment [13] was “inactive” throughout. For the same compound, the Potency entry in experiment [14] and in experiment [15] was “inactive” each time.

Take `CNC(=O)O/N=C(\C)C(C)S(C)(=O)=O` (configuration not stated): the Potency result in experiment [1], in experiment [2], in [3], in [4], in experiment [5] and in experiment [6] was “inactive” in each case. Also, the Potency entry in experiment [18], in experiment [7], in [8], in experiment [9], in experiment [10] and in experiment [12] was “inactive” each time. In addition, the Potency result in experiment [13], in experiment [19], in experiment [14], in experiment [20], in experiment [15] and in [16] was “inactive” in each case. In experiment [17], the Potency entry was “inactive”.

`N#CCCl`: the Potency entry in experiment [1], in experiment [2], in [3], in [4], in experiment [5] and in experiment [6] was “inactive” throughout. Moreover, the Potency entry in experiment [7], in experiment [8], in experiment [9], in experiment [10], in experiment [12] and in experiment [19] was “inactive” throughout. The Potency entry in experiment [14], in experiment [20], in experiment [15], in experiment [16] and in [17] was “inactive” throughout.

For the compound `CCNc1nc(NC(C)C(C)C)nc(SC)n1` (configuration not stated), the Potency entry in [1], in [2], in experiment [3], in experiment [4], in experiment [5] and in [6] was “inactive” throughout. Moreover, the Potency result in [18], in experiment [7], in [8], in experiment [9], in experiment [10] and in experiment [11] was “inactive” in each case. Further, the Potency entry in experiment [12], in [13] and in experiment [14] was “inactive” throughout.

For the compound `COC(=O)c1cc(Oc2ccc(Cl)cc2Cl)ccc1[N+](=O)[O-]`, the Potency entry in experiment [1], in experiment [2], in [3], in experiment [4], in experiment [6] and in [18] was “inactive” each time. Also, the Potency result in [7], in experiment [8], in experiment [9], in [10], in experiment [11] and in experiment [12] was “inactive” throughout. The Potency result in [13], in [19], in experiment [14] and in experiment [16] was “inactive” each time. The Potency in [5] was 43.6 µM (active).

For `C#CCO`, the Potency result in experiment [1], in [2], in experiment [3], in [4], in experiment [5] and in experiment [6] was “inactive” each time. The Potency entry in experiment [18], in [7], in experiment [8], in [9], in [10] and in experiment [11] was “inactive” in each case. In addition, the Potency result in experiment [12], in experiment [13], in experiment [14], in experiment [15], in experiment [16] and in experiment [17] was “inactive” throughout.
